Reference: PubChem BioAssay (NCATS)
Records with an inconclusive call do not appear. Calls of active or inactive are those of the source. The call rests on the fitted dose curve; in most records, active means well fitted curve in the direction sought with a large enough effect; inconclusive means small, poorly fitted or top-dose-only effect, or another doubt; inactive means no such curve, though single readings can be large; an effect the other way counts as inactive or inconclusive.

Columns and labels:
[1] = target: ATP-dependent 6-phosphofructokinase (Trypanosoma brucei brucei) (UniProt O15648); experiment: qHTS Assay to Find Inhibitors of T. brucei phosphofructokinase: hit validation (AID 492961);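 further: luminescence reports ADP formed as PFK phosphorylates fructose-6-phosphate with ATP; on the % scale 0 is the no-effect control and ±100 the full control effect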
Chain of ATP-dependent 6-phosphofructokinase (Trypanosoma brucei brucei) (O15648 whole entry, looked up): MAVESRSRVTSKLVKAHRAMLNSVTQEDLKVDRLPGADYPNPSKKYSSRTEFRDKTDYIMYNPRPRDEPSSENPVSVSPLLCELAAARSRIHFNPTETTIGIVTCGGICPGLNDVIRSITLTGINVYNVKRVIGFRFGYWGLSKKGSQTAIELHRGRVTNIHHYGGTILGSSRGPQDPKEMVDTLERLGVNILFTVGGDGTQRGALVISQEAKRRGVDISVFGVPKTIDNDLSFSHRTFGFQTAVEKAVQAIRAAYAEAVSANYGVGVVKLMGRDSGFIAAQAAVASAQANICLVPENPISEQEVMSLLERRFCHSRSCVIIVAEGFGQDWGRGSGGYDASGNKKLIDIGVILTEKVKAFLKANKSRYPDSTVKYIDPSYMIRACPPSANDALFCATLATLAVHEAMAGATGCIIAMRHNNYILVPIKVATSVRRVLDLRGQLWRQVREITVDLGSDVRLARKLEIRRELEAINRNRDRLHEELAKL
How it was run: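 PFK 1.25 nM, F6P 0.5 mM, ATP 0.1 mM, MgCl2 5 mM, 0.1 M TEA pH 8.0, Tween20 0.01%, BSA 0.1%; 45 min RT. ADP-Glo two-step detection, luminescence. qHTS titration; curve fitting with curve-class categorization.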

[2] = qHTS profiling for inhibitors of Plasmodium falciparum proliferation (AID 504749); further: potency means the concentration at half of the fitted maximal effect;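 on activity, negative = inhibition: 0% = DMSO vehicle and full inhibition = artemisinin control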; on all read-outs here: nearly all actives have a fitted effect of over 60% in size; details: P. falciparum in erythrocytes, SYBR Green DNA, 72 h; for activity, negative = inhibition: at 28.7 µM (top of the series)
How it was run: (§1)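 Fluorescence of SYBR Green-bound parasite DNA, read at 485/535 nm, served as the growth measure. Infected erythrocytes were cultured with compound 72 h; artemisinin (0.29 uM) and DMSO wells defined the normalization range.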

3D7 = experiment: as above; details: P. falciparum in erythrocytes, SYBR Green DNA, 72 h; series mostly up to 28.7 µM
How it was run: as §1

ATS189 = experiment: as above; details: P. falciparum in erythrocytes, SYBR Green DNA, 72 h; series mostly up to 28.7 µM
How it was run: as §1

ATS95 = experiment: as above; details: P. falciparum in erythrocytes, SYBR Green DNA, 72 h; series mostly up to 28.7 µM
How it was run: as §1

C2A = experiment: as above; details: P. falciparum in erythrocytes, SYBR Green DNA, 72 h; series mostly up to 28.7 µM
How it was run: as §1

CP185 = experiment: as above; details: P. falciparum in erythrocytes, SYBR Green DNA, 72 h; series mostly up to 28.7 µM
How it was run: as §1

CP191 = experiment: as above; details: P. falciparum in erythrocytes, SYBR Green DNA, 72 h; series mostly up to 28.7 µM
How it was run: as §1

CP217 = experiment: as above; details: P. falciparum in erythrocytes, SYBR Green DNA, 72 h; series mostly up to 28.7 µM
How it was run: as §1

CP238 = experiment: as above; details: P. falciparum in erythrocytes, SYBR Green DNA, 72 h; series mostly up to 28.7 µM
How it was run: as §1

CP250 = experiment: as above; details: P. falciparum in erythrocytes, SYBR Green DNA, 72 h; series mostly up to 28.7 µM
How it was run: as §1

CP252 = experiment: as above; details: P. falciparum in erythrocytes, SYBR Green DNA, 72 h; series mostly up to 28.7 µM
How it was run: as §1

CP256 = experiment: as above; details: P. falciparum in erythrocytes, SYBR Green DNA, 72 h; series mostly up to 28.7 µM
How it was run: as §1

CP262 = experiment: as above; details: P. falciparum in erythrocytes, SYBR Green DNA, 72 h; series mostly up to 28.7 µM
How it was run: as §1

CP265 = experiment: as above; details: P. falciparum in erythrocytes, SYBR Green DNA, 72 h; series mostly up to 28.7 µM
How it was run: as §1

CP286 = experiment: as above; details: P. falciparum in erythrocytes, SYBR Green DNA, 72 h; series mostly up to 28.7 µM
How it was run: as §1

DFO2036 = experiment: as above; details: P. falciparum in erythrocytes, SYBR Green DNA, 72 h; series mostly up to 28.7 µM
How it was run: as §1

Dd2 = experiment: as above; details: P. falciparum in erythrocytes, SYBR Green DNA, 72 h; series mostly up to 28.7 µM
How it was run: as §1

HB3 = experiment: as above; details: P. falciparum in erythrocytes, SYBR Green DNA, 72 h; series mostly up to 28.7 µM
How it was run: as §1

P94_40 = experiment: as above; details: P. falciparum in erythrocytes, SYBR Green DNA, 72 h; series mostly up to 28.7 µM
How it was run: as §1

CN1[C@@H]2CC[C@@H]1CC(OC(=O)[C@H](CO)c1ccccc1)C2 (stereo not given in full)
inactive: Potency [1] | activity, negative = inhibition ([2]; parasite line A) 1.09% | activity, negative = inhibition ([2]; parasite line B) 2.23% | Potency (3D7) | Potency (ATS189) | Potency (ATS95) | Potency (C2A) | Potency (CP185) | Potency (CP191) | Potency (CP217) | Potency (CP238) | Potency (CP250) | Potency (CP252) | Potency (CP256) | Potency (CP262) | Potency (CP265) | Potency (CP286) | Potency (DFO2036) | Potency (Dd2) | Potency (HB3) | Potency (P94_40)

CC1OC(OC2CCC3(C)C(CCC4C3CC(O)C3(C)C(C5=CC(=O)OC5)CCC43O)C2)CC(O)C1OC1CC(O)C(OC2CC(O)C(OC3OC(CO)C(O)C(O)C3O)C(C)O2)C(C)O1 (stereo not given)
inactive: Potency [1] | activity, negative = inhibition ([2]; parasite line A) 13.2% | activity, negative = inhibition ([2]; parasite line B) -5.12% | Potency (3D7) | Potency (ATS189) | Potency (ATS95) | Potency (C2A) | Potency (CP185) | Potency (CP191) | Potency (CP217) | Potency (CP238) | Potency (CP250) | Potency (CP252) | Potency (CP256) | Potency (CP262) | Potency (CP265) | Potency (CP286) | Potency (DFO2036) | Potency (Dd2) | Potency (HB3) | Potency (P94_40)

COC(c1ccccc1)(c1ccccc1)C(Oc1nc(C)cc(C)n1)C(=O)O (stereo not given)
inactive: Potency [1] | activity, negative = inhibition ([2]; parasite line A) 2.94% | activity, negative = inhibition ([2]; parasite line B) 8.39% | Potency (3D7) | Potency (ATS189) | Potency (ATS95) | Potency (C2A) | Potency (CP185) | Potency (CP191) | Potency (CP217) | Potency (CP238) | Potency (CP250) | Potency (CP252) | Potency (CP256) | Potency (CP262) | Potency (CP265) | Potency (CP286) | Potency (DFO2036) | Potency (Dd2) | Potency (HB3) | Potency (P94_40)

OCC1O[C@@H](O[C@@H]2C(CO)OC(O)C(O)C2O)C(O)C(O)C1O (stereo not given in full)
inactive: Potency [1] | activity, negative = inhibition ([2]; parasite line A) 8.35% | activity, negative = inhibition ([2]; parasite line B) 4.55% | Potency (3D7) | Potency (ATS189) | Potency (ATS95) | Potency (C2A) | Potency (CP185) | Potency (CP191) | Potency (CP217) | Potency (CP238) | Potency (CP250) | Potency (CP252) | Potency (CP256) | Potency (CP262) | Potency (CP265) | Potency (CP286) | Potency (DFO2036) | Potency (Dd2) | Potency (HB3) | Potency (P94_40)

CC1(C)OC[C@@H]2O[C@@]3(C(=O)O)OC(C)(C)O[C@@H]3[C@@H]2O1
inactive: Potency [1] | activity, negative = inhibition ([2]; parasite line A) 1.64% | activity, negative = inhibition ([2]; parasite line B) 11.5% | Potency (3D7) | Potency (ATS189) | Potency (ATS95) | Potency (C2A) | Potency (CP185) | Potency (CP191) | Potency (CP217) | Potency (CP238) | Potency (CP250) | Potency (CP252) | Potency (CP256) | Potency (CP262) | Potency (CP265) | Potency (CP286) | Potency (DFO2036) | Potency (Dd2) | Potency (HB3) | Potency (P94_40)

O=C1C(I)=CC(=C(c2cc(I)c(O)c(I)c2)c2ccccc2C(=O)O)C=C1I
inactive: Potency [1] | activity, negative = inhibition ([2]; parasite line A) 1.17% | activity, negative = inhibition ([2]; parasite line B) -0.638% | Potency (3D7) | Potency (ATS189) | Potency (ATS95) | Potency (C2A) | Potency (CP185) | Potency (CP191) | Potency (CP217) | Potency (CP238) | Potency (CP250) | Potency (CP252) | Potency (CP256) | Potency (CP262) | Potency (CP265) | Potency (CP286) | Potency (DFO2036) | Potency (Dd2) | Potency (HB3) | Potency (P94_40)

O=[N+]([O-])O[C@H]1CO[C@H]2[C@@H]1OC[C@H]2O
inactive: Potency [1] | activity, negative = inhibition ([2]; parasite line A) 14.3% | activity, negative = inhibition ([2]; parasite line B) -1.17% | Potency (3D7) | Potency (ATS189) | Potency (ATS95) | Potency (C2A) | Potency (CP185) | Potency (CP191) | Potency (CP217) | Potency (CP238) | Potency (CP250) | Potency (CP252) | Potency (CP256) | Potency (CP262) | Potency (CP265) | Potency (CP286) | Potency (DFO2036) | Potency (Dd2) | Potency (HB3) | Potency (P94_40)

CCCCC(=O)OCC(=O)[C@]1(O)Cc2c(O)c3c(c(O)c2[C@H](OC2CC(NC(=O)C(F)(F)F)C(O)C(C)O2)C1)C(=O)c1c(OC)cccc1C3=O (stereo not given in full)
inactive: Potency [1]
active: Potency ([2]; parasite line A) 2240 nM | Potency ([2]; parasite line B) 2510 nM | Potency (3D7) 1580 nM | Potency (ATS189) 3160 nM | Potency (ATS95) 2000 nM | Potency (C2A) 2000 nM | Potency (CP185) 2240 nM | Potency (CP191) 2510 nM | Potency (CP217) 3160 nM | Potency (CP238) 2510 nM | Potency (CP250) 2510 nM | Potency (CP252) 2510 nM | Potency (CP256) 2000 nM | Potency (CP262) 1900 nM | Potency (CP265) 3160 nM | Potency (CP286) 1580 nM | Potency (DFO2036) 2510 nM | Potency (Dd2) 2240 nM | Potency (HB3) 2510 nM | Potency (P94_40) 2000 nM

C/C1=C2/[N-]C(C(CC(N)=O)[C@@]2(C)CCC(=O)NCC(C)OP(=O)([O-])O[C@H]2[C@@H](O)[C@@H](n3cnc4cc(C)c(C)cc43)O[C@@H]2CO)[C@]2(C)N=C(/C(C)=C3N=C(/C=C4N=C1C(CCC(N)=O)C\4(C)C)[C@@H](CCC(N)=O)[C@]\3(C)CC(N)=O)[C@@H](CCC(N)=O)[C@]2(C)CC(N)=O.CC(=O)O.[Co] (stereo not given in full)
inactive: Potency [1] | activity, negative = inhibition ([2]; parasite line A) -2.13% | activity, negative = inhibition ([2]; parasite line B) -2.9% | Potency (3D7) | Potency (ATS189) | Potency (ATS95) | Potency (C2A) | Potency (CP185) | Potency (CP191) | Potency (CP217) | Potency (CP238) | Potency (CP250) | Potency (CP252) | Potency (CP256) | Potency (CP262) | Potency (CP265) | Potency (CP286) | Potency (DFO2036) | Potency (Dd2) | Potency (HB3) | Potency (P94_40)

C=NC(C(=O)NC1C(=O)N2C1SC(C)(C)C2C(=O)O)c1ccccc1 (stereo not given)
inactive: Potency [1] | activity, negative = inhibition ([2]; parasite line A) 7.65% | activity, negative = inhibition ([2]; parasite line B) -6.25% | Potency (3D7) | Potency (ATS189) | Potency (ATS95) | Potency (C2A) | Potency (CP185) | Potency (CP191) | Potency (CP217) | Potency (CP238) | Potency (CP250) | Potency (CP252) | Potency (CP256) | Potency (CP262) | Potency (CP265) | Potency (CP286) | Potency (DFO2036) | Potency (Dd2) | Potency (HB3) | Potency (P94_40)
